Assay results: PubChem BioAssay (Tox21)
Results filed as inconclusive are left out. Active and inactive are the calls of the source. Unless noted, the call rests on the fitted dose curve; in most records, active means well fitted curve in the direction sought with a large enough effect in the repeat runs; inconclusive means weak or mixed curves; inactive means no such curve, though single readings can be large; an effect the other way counts as inactive or inconclusive.

Key:
[1] = qHTS assay to identify small molecule antagonists of the estrogen related receptor (ERR) signaling pathway from Tox21 library - cell viability counter screen (AID 1224834); further: nearly all actives have a fitted effect of over 30% in size
How it was run: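 ERR reporter cells were plated 6 h before compound addition, then exposed to test compounds in DMSO for 17.5 h at 37 C. Viability was read as CellTiter-Fluor fluorescence after a 30-minute incubation at 37 C.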

[2] = molecular target: Luciferin 4-monooxygenase (Photinus pyralis) (UniProt P08659); assay: qHTS assay to identify small molecule inhibitors of firefly luciferase (AID 1224835); further: nearly all actives have a fitted effect of over 25% in size
Chain of Luciferin 4-monooxygenase (Photinus pyralis) (P08659 whole entry, looked up): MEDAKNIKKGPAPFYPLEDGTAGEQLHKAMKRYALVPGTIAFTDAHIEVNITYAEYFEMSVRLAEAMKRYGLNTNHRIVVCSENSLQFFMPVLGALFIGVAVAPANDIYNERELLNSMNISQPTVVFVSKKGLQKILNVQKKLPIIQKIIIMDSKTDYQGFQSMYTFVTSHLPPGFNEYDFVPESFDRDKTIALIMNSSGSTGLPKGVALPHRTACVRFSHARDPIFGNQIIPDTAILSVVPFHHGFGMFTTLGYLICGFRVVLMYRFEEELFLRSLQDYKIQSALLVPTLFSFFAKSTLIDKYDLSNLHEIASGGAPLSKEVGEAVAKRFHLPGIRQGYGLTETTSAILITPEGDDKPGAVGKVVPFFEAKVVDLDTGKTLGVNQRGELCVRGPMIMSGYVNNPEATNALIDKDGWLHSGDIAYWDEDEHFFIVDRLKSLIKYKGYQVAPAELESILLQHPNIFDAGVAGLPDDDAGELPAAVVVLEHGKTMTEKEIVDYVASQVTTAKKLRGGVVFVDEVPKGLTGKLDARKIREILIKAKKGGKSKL
How it was run: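 Quantitative HTS format; KM concentrations of both substrates. Purified P. pyralis FLuc activity quantified from luminescence images.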

[3] = qHTS assay to identify small molecule agonists of the constitutive androstane receptor (CAR) signaling pathway - cell viability counter screen (AID 1224836); further: nearly all actives have a fitted effect of over 45% in size
How it was run: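 Cells were seeded and incubated 4 hrs. Compounds were added across 15 concentrations together with PK11195 at 0.75 uM final. Plates were incubated 23 hrs at 37 C. CellTiter-Fluor was added and fluorescence measured.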

[4] = qHTS assay to identify small molecule antagonists of the constitutive androstane receptor (CAR) signaling pathway - cell viability counter screen (AID 1224837); further: nearly all actives have a fitted effect of over 45% in size
How it was run: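 HepG2 cells stably expressing hCAR and a CYP2B6-2.2kb reporter were plated and pre-incubated 4 hr at 37 C/5% CO2, then given compounds at 15 concentrations plus 50 nM CITCO (final). After 23 hr, viability was read by CellTiter-Fluor fluorescence.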

[5] = molecular target: Nuclear receptor subfamily 1 group I member 3 (Homo sapiens) (UniProt Q14994); assay: qHTS assay to identify small molecule antagonists of the constitutive androstane receptor (CAR) signaling pathway (AID 1224838); further: nearly all actives have a fitted effect of over 40% in size
Chain of Nuclear receptor subfamily 1 group I member 3 (Homo sapiens) (Q14994 whole entry, looked up): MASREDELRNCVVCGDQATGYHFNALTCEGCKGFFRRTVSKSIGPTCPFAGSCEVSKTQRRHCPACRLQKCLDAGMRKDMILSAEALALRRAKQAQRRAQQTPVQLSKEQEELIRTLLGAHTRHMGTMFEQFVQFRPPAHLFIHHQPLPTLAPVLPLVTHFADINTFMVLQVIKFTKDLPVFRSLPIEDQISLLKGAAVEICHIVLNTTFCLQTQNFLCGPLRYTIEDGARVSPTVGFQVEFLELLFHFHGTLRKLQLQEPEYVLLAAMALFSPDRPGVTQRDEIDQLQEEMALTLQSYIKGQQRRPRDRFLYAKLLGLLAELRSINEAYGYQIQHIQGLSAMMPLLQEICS
How it was run: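 HepG2 cells stably co-transfected with hCAR and a CYP2B6-2.2kb luciferase reporter were seeded 4 h before compound addition at 15 concentrations. Cells were stimulated with 50 nM CITCO (final) for 24 h at 37 C; luciferase luminescence was then read.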

[6] = molecular target: Nuclear receptor subfamily 1 group I member 3 (Homo sapiens) (UniProt Q14994); assay: qHTS assay to identify small molecule agonists of the constitutive androstane receptor (CAR) signaling pathway (AID 1224839);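 further: HepG2 cells stably carrying human CAR and a CYP2B6 luciferase reporter; nearly all actives have a fitted effect of over 15% in size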
How it was run: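 Cells were plated and incubated 4 hrs, then dosed with compounds at 15 concentrations. PK11195 was added to 0.75 uM final. After 24 hrs at 37 C, luciferase luminescence was measured.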

[7] = qHTS assay to identify small molecule antagonists of the estrogen related receptor signaling pathway with the pleiotropic PPARgamma coactivator (PGC) from Tox21 10K library - cell viability counter screen (AID 1224840; active means well fitted cell-killing curve with a large enough effect in the repeat runs, not every such curve was filed as active; further: nearly all actives have a fitted effect of over 40% in size)
How it was run: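 PGC/ERR cells were seeded at 2,000 cells/well and left 6 hours at 37 C/5% CO2 before pin-tool addition of compounds in DMSO. After 17.5 hours at 37 C, CellTiter-Fluor was added and fluorescence read 30 minutes later.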

[8] = qHTS assay to identify small molecule antagonists of the estrogen related receptor signaling pathway with the pleiotropic PPARgamma coactivator (PGC) from Tox21 10K library (AID 1224841; call rule not given here; further: actives are mostly falling curves and most rising ones were filed inactive; nearly all actives have a fitted effect of over 50% in size)
How it was run: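 PGC/ERR reporter cells were seeded at 2,000 cells/well and held 6 hours at 37 C/5% CO2 before pin-tool addition of compounds in DMSO. After 18 hours at 37 C, One-Glo was added and luminescence read after 30 minutes at room temperature.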

[9] = qHTS assay to identify small molecule agonists of the estrogen related receptor signaling pathway with the pleiotropic PPARgamma coactivator (PGC) from Tox21 10K library (AID 1224842); further: nearly all actives have a fitted effect of over 15% in size
How it was run: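 PGC/ERR reporter cells (NTP line) were seeded 2,000 per well, rested 6 h at 37 C/5% CO2, then pin-dosed with compounds in DMSO for 18 h at 37 C; luciferase read by One-Glo luminescence after 30 min at room temperature.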

[10] = molecular target: Thyrotropin receptor (Homo sapiens) (UniProt P16473); assay: qHTS assay to identify small molecule agonists of the thyroid stimulating hormone receptor (TSHR) signaling pathway (AID 1224843; calls by dose curve; further: nearly all actives have a fitted effect of over 45% in size)
Chain of Thyrotropin receptor (Homo sapiens) (P16473 whole entry, looked up): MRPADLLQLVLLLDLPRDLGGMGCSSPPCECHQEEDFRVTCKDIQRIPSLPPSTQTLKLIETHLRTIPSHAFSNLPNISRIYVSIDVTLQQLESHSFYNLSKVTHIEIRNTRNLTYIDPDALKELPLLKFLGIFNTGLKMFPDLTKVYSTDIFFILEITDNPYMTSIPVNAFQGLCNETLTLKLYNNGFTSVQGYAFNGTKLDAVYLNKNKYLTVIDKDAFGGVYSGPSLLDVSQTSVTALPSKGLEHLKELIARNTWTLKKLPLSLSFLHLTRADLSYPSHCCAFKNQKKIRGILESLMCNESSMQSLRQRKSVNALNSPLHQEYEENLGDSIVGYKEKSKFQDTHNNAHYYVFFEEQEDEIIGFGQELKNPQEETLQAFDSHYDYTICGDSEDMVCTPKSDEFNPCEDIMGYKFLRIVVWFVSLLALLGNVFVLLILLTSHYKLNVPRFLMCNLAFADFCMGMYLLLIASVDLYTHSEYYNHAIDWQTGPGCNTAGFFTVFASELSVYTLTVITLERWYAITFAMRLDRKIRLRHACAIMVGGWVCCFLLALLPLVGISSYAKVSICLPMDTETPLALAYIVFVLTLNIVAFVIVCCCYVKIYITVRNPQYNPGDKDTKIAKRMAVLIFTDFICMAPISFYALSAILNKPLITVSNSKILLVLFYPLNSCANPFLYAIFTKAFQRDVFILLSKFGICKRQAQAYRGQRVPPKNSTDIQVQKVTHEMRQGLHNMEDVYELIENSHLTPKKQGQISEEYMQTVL
How it was run: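 Cell line HEK293 with TSHR; density 800/well. Exposure 30 min RT. Readout HTRF cAMP (cAMP-d2/anti-cAMP-cryptate), 1 h RT before reading.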

[11] = qHTS assay to identify small molecule agonists of the hypoxia (HIF-1) signaling pathway - cell viability counter screen (AID 1224844; calls by dose curve; further: nearly all actives have a fitted effect of over 50% in size)
How it was run: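 HRE-bla ME-180 cells in medium with 0.5% dialyzed FBS were preincubated 5 hrs at 37C, exposed to compounds for 17 hrs, then viability was read as CellTiter-Glo luminescence after 30 min at room temperature, in the reporter wells.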

[12] = qHTS assay to identify small molecule agonists of H2AX (AID 1224845; active means well fitted activation curve with a large enough effect in the signal ratio in the repeat runs, not every such curve was filed as active; the % refers to the signal ratio)
How it was run: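 Wild-type CHO-K1 cells plated overnight, then exposed 3 hr at 37C to compounds at 15 concentrations (0.76% DMSO). Lysed, then HTRF anti-pH2AX(S139)-cryptate/anti-H2AX-d2 detection after 24 hr at room temperature; emissions 665 and 620 nm.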

[13] = qHTS assay to identify small molecule agonists of the hypoxia (HIF-1) signaling pathway (AID 1224846; active means well fitted activation curve with a large enough effect in the signal ratio in the repeat runs, not every such curve was filed as active; the % refers to the signal ratio)
How it was run: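 HRE-bla ME-180 cells (beta-lactamase reporter under hypoxia response element) were plated at 2,000 cells/well in medium with 0.5% dialyzed FBS, rested 5 hrs, then given compounds in DMSO for 17 hrs at 37C, 5% CO2. Reporter induction was read with CCF4-AM FRET substrate.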

[14] = qHTS assay to identify small molecule antagonists of the estrogen related receptor (ERR) signaling pathway from Tox21 library (AID 1224848); further: nearly all actives have a fitted effect of over 50% in size
How it was run: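 Screening used an ERR reporter line supplied by NTP, exposed for 18 h at 37 C to library compounds delivered in DMSO. Signal was luciferase luminescence developed with ONE-Glo at room temperature for 30 min.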

[15] = qHTS assay to identify small molecule agonists of the estrogen related receptor (ERR) signaling pathway from Tox21 library (AID 1224849; calls by dose curve; further: nearly all actives have a fitted effect of over 15% in size); conditions: ERR reporter cell line, ONE-Glo luciferase, 18 h; at 92.4 µM (top of the series) unless noted
How it was run: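 ERR reporter cell line (NTP) seeded, rested 6 h at 37 C/5% CO2, then pinned with Tox21 compounds in DMSO. After 18 h at 37 C, ONE-Glo luciferase luminescence was read following 30 min at room temperature.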

[16] = qHTS RealTime-Glo MT Cell Viability Assay in HepG2 cells - 24 hour (AID 1224867); further: nearly all actives have a fitted effect of over 50% in size
How it was run: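 Tox21 10K library screened in qHTS format on HepG2 cells carrying RealTime-Glo reagents. Compounds were added after a 5 h preincubation, and the luminescent signal from continuous culture was measured repeatedly during 40 h treatment.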

[17] = qHTS RealTime-Glo MT Cell Viability Assay in HEK293 cells - 32 hour (AID 1224868)
How it was run: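 Luminescence generated by NanoLuc from substrate produced by living HEK293 cells served as the viability signal. Each value reflects the reading at its stated time point during continuous 40 h compound exposure at 37 C.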

[18] = A CellTox Green Cytotoxicity Assay to monitor cytotoxicity in HEK293 cells - 0 hour (AID 1224869); further: nearly all actives have a fitted effect of over 50% in size
How it was run: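 HEK293 cells premixed with CellTox Green dye were seeded at 600 cells/well and left 5 h at 37 C/5% CO2 before pin transfer of 23 nL compound in DMSO. Fluorescence from dye bound to dead-cell DNA was read during 40 h treatment.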

[19] = qHTS RealTime-Glo MT Cell Viability Assay in HepG2 cells - 40 hour (AID 1224870); further: nearly all actives have a fitted effect of over 50% in size
How it was run: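 HepG2 cells mixed with RealTime-Glo MT reagents (NanoLuc plus cell-permeant prosubstrate) were seeded at 600 cells/well, incubated 5 h at 37 C/5% CO2, then pinned with compounds in DMSO; nonlytic luminescence tracked viability during 40 h treatment.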

[20] = qHTS assay to identify small molecule agonists of H2AX - cell viability counter screen (AID 1224847; calls by dose curve; further: top concentration of the series differs between compounds; nearly all actives have a fitted effect of over 30% in size)
How it was run: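 Cytotoxicity counter screen in wild-type CHO-K1 cells: a 3 hr compound treatment at 37C across 15 concentrations, followed by CellTiter-Glo luminescence to gauge viable cells.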
On the % scale 0 is the no-effect control and ±100 the full control effect.

Cc1ccc(Nc2c(F)cccc2Cl)c(CC(=O)O)c1
inactive: Potency [1] | Potency [2] | Potency [3] | Potency [4] | Potency [5] | Potency [6] | Potency [7] | Potency [8] | Potency [9] | Potency [10] | Potency [11] | Potency [12] | outcome [13] | Potency [14] | activity change, positive = activation [15] -14.1% [at 42.5 µM] | Potency [16] | Potency [17] | Potency [18] | Potency [19]

CC1CCc2nccnc21 (configuration not stated)
inactive: Potency [1] | Potency [2] | Potency [3] | Potency [4] | Potency [5] | Potency [6] | Potency [7] | Potency [8] | Potency [9] | Potency [11] | Potency [12] | outcome [13] | Potency [20] | Potency [14] | activity change, positive = activation [15] 3.13% | Potency [16] | Potency [17] | Potency [18] | Potency [19]

COc1cc(NC(C)CCCN)c2ncccc2c1 (configuration not stated)
inactive: Potency [1] | Potency [2] | Potency [3] | Potency [4] | Potency [5] | Potency [6] | Potency [7] | Potency [9] | Potency [10] | Potency [11] | Potency [12] | Potency [20] | Potency [14] | activity change, positive = activation [15] -9.72% [at 42.5 µM] | Potency [16] | Potency [18] | Potency [19]

CC(C)N=C=NC(C)C
inactive: Potency [1] | Potency [2] | Potency [3] | Potency [4] | Potency [5] | Potency [6] | Potency [7] | Potency [8] | Potency [9] | Potency [12] | outcome [13] | Potency [20] | Potency [14] | activity change, positive = activation [15] 2.53% | Potency [16] | Potency [17] | Potency [18] | Potency [19]

CCCCCCCCCCCCCC(=O)OCC(O)CO (configuration not stated)
inactive: Potency [1] | Potency [2] | Potency [3] | Potency [4] | Potency [5] | Potency [6] | Potency [7] | Potency [8] | Potency [9] | Potency [10] | Potency [11] | Potency [12] | outcome [13] | Potency [20] | Potency [14] | activity change, positive = activation [15] 1.85% | Potency [16] | Potency [18] | Potency [19]

N[C@@H](Cc1cc(I)c(O)c(I)c1)C(=O)O
inactive: Potency [1] | Potency [2] | Potency [3] | Potency [4] | Potency [5] | Potency [6] | Potency [7] | Potency [8] | Potency [9] | Potency [10] | Potency [12] | outcome [13] | Potency [20] | Potency [14] | activity change, positive = activation [15] 2.55% [at 42.5 µM] | Potency [16] | Potency [17] | Potency [19]

CC(C)(C)CCCCCCOC(=O)c1ccccc1C(=O)OCCCCCCC(C)(C)C
inactive: Potency [1] | Potency [2] | Potency [3] | Potency [4] | Potency [5] | Potency [6] | Potency [7] | Potency [9] | Potency [10] | Potency [12] | outcome [13] | Potency [20] | Potency [14] | activity change, positive = activation [15] -3.55% | Potency [16] | Potency [17] | Potency [19]
